# Experimental data from PubChem BioAssay (Tox21).
# Inconclusive results are not listed. Where a call stands in place of a potency, no number is given. Calls of active or inactive are those of the source. Calls come from the whole dose curve; as a rule, active = well fitted activation curve with a large enough effect in the repeat runs; inconclusive = weak or mixed curves; inactive = flat fitted curve, though single readings scatter.
# Test: A CellTox Green Cytotoxicity Assay to monitor cytotoxicity in HEK293 cells - 32 hour (AID 1224881); note: nearly all actives have a fitted effect of over 40% in size
# Settings: CellTox Green fluorescence; series mostly up to 76.8 µM
# Description: National Center for Advancing Translational Sciences [NCATS]
# NIH Chemical Genomics Center [NCGC]
# U.S. Environmental Protection Agency [EPA]
# National Institutes of Environmental Health Sciences [NIEHS]
# National Toxicology Program [NTP]
# Cell-based models are critical for drug discovery. Determining the natural cytotoxic effects resulting from test compounds is an essential research activity. A CellTox Green Cytotoxicity Assay to monitor cytotoxicity in real time of continues cell culture during 40 hours of the compound treatment was used to screen Tox21 10K library compounds in Hek293 cells. CellTox Green Cytotoxicity Assay is a nonlytic, homogeneous, biofluorescent method to measure cytotoxicity in cell culture after experimental manipulation. The assay system uses a proprietary asymmetric cyanine dye that is excluded from viable cells but preferentially stains the dead cell's DNA. […] Viable cells produce no appreciable increases in fluorescence. Therefore, the fluorescence signal produced by the binding interaction with dead cell DNA is proportional to cytotoxicity.
# The mixture of Hek293 cell suspension and reagents were dispensed at 600cells/6 ul/well in 1536-well tissue culture treated black solid bottom plates using a Multidrop dispenser. After the assay plates were incubated at a 37 C/5% CO2 incubator for 5 hours, 23 nL of compounds dissolved in DMSO, positive and negative controls was transferred to the assay plate by a pintool work station. The plates were incubated at 37 C for 40 hours. The fluorescence intensity were measured at 0h, 8h, 16h, 24h, 32h and 40h time points using ViewLux plate reader during compound treatment.
Structure (SMILES),Potency,cytotoxicity increase
C[C@@H]1C[C@H]2[C@@H]3CCC4=CC(=O)C=C[C@]4(C)[C@@]3(F)[C@@H](O)C[C@]2(C)[C@@]1(O)C(=O)CO,inactive,–
O=C(O)C(Cc1cc(I)c(O)c(I)c1)c1ccccc1 (stereo not given),inactive,–
Cc1nccn1-c1ccc(Sc2cccc(C3(C(N)=O)CCOCC3)c2)cc1,inactive,–
Fc1c(F)c(F)c(Br)c(F)c1F,inactive,–
C[C@@H]1C[C@H]2[C@@H]3CCC4=CC(=O)C=C[C@]4(C)[C@@]3(F)[C@@H](O)C[C@]2(C)[C@H]1C(=O)CO,inactive,–
NCC1CCCC(CN)C1 (stereo not given),inactive,–
CN1CCN(c2c(F)cc3c(=O)c(C(=O)O)cn4c3c2OCN4C)CC1,–,-5.3% [at 15.8 µM] (inactive)
CC(C)(O)c1ccccc1CC[C@@H](SCC1(CC(=O)O)CC1)c1cccc(/C=C/c2ccc3ccc(Cl)cc3n2)c1,inactive,–
CCCCC(CC)C(=O)OCCOCCOCCOCCOC(=O)C(CC)CCCC (stereo not given),inactive,–
CC#N,inactive,–
C[Si]1(C)O[Si](C)(C)O[Si](C)(C)O1,inactive,–
CCC(=O)OC/C=C/c1ccccc1,inactive,–
NC(=O)Nc1ccc(Cl)c(Cl)c1,inactive,–
Nc1c(I)cc(I)c(C(=O)N(CCC(=O)O)c2ccccc2)c1I,inactive,–
CC1=NN(c2ccc(C(=O)O)cc2)C(=O)C1,inactive,–
COc1ccc(CCC(=O)c2c(O)cc(O[C@@H]3O[C@H](CO)[C@@H](O)[C@H](O)[C@H]3O[C@@H]3O[C@@H](C)[C@H](O)[C@@H](O)[C@H]3O)cc2O)cc1O,inactive,–
CCCc1c(OCCCOc2ccc(OCC(=O)O)cc2)ccc(C(C)=O)c1O,inactive,–
CC(=O)N(c1onc(C)c1C)S(=O)(=O)c1ccc(N)cc1,inactive,–
CC(C)CCCC(=O)O,inactive,–
Brc1cc(-c2ccc(Br)c(Br)c2Br)cc(Br)c1Br,inactive,–

Structure (SMILES),Potency,cytotoxicity increase
OCCSc1ccccc1,inactive,–
CC(=O)CC(c1ccc([N+](=O)[O-])cc1)c1c(O)c2ccccc2oc1=O (stereo not given),inactive,–
CCCCCCOC(=O)CCCCCCCC(=O)OCCCCCC,inactive,–
CN(C(=O)C(Cl)Cl)c1ccc(OC(=O)c2ccco2)cc1,inactive,–
CO[C@H]1O[C@H](CO)[C@@H](O)[C@H](O)[C@H]1O,inactive,–
C[C@]12CCC(=O)C=C1C=C[C@@H]1[C@@H]2CC[C@@]2(C)[C@H]1CC[C@@]21CCC(=O)O1,inactive,–
CCCOC(=O)c1ccc(N)cc1,inactive,–
CCNC(=O)N1CCN(CCCC(c2ccc(F)cc2)c2ccc(F)cc2)CC1,inactive,–
CC(C)C(OC(=O)c1ccccc1)C(C)(C)COC(=O)c1ccccc1 (stereo not given),inactive,–
O=C(/C=C/c1ccccc1)OCCCc1ccccc1,inactive,–
O=C(Nc1ccccc1)Nc1ccccc1,inactive,–
COCC(O)CO (stereo not given),inactive,–
Cc1oc(C)c(C(=O)Nc2ccccc2)c1C,inactive,–
CCOc1cc(N)c(Cl)cc1C(=O)NCC1CN(Cc2ccc(F)cc2)CCO1 (stereo not given),inactive,–
Cc1ccc(S)cc1,inactive,–
OC(CCCN1CCCCC1)(c1ccccc1)c1ccccc1,inactive,–
OCC1CC=CCC1 (stereo not given),inactive,–
COCCOC,inactive,–
CC(CCO)CCc1ccccc1 (stereo not given),inactive,–
COCc1c(C(C)C)nc(C(C)C)c(/C=C/[C@@H](O)C[C@@H](O)CC(=O)O)c1-c1ccc(F)cc1,inactive,–
